Screens as filed in PubChem BioAssay.
NPC1 prom act: NPC1 promoter activation | Huh7 NPC1 promoter luciferase reporter, 24 h | Potency, µM (top dose mostly 9.22 µM), for inactives: at the top dose activation, most hits filed as activators | 320,000 compounds, 2.4% hits | AID 485313; also: % of control where 0% means no effect; nearly all actives have a fitted effect of over 60% in size
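Huh7 reporter cells (NPC1 promoter driving luciferase) are dosed with compound for 24 h at 37 °C, 5% CO2; luciferase detection reagent is then added and luminescence measured after 10 min at ambient temperature.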
ELG1 DNA repair: ELG1-dependent DNA repair inhibition; HEK293T ELG1-luciferase reporter, luminescence, 16 h; DNA damage induced by 5-fluorouridine; 330,000 compounds, 2.3% hits; Potency, µM (highest dose often 46.1 µM), for inactives: at the highest dose activity change, negative = inhibition, most hits filed as inhibitors; also: % is scaled to controls: 0 for no effect and ±100 for the full control effect; nearly all actives have a fitted effect of over 55% in size
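Step one: seed 2,000 cells per well. Step two: pin-transfer compound or DMSO alongside 5-fluorouridine. Step three: incubate 16 hr, 37 °C, 5% CO2. Step four: add ONE-Glo, wait 30 min, read luminescence.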
FLuc modulator: firefly luciferase modulation, counter-screen for miR-21 project; AID 588342; 360,000 compounds, 6.9% hits; Potency, µM (series often up to 57.5 µM), inactives show at the top dose activity change, negative = inhibition, most hits filed as inhibitors; P08659; purified FLuc, Km substrates, luminescence inhibition;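 also: plate controls were vehicle for no effect and reference inhibitor for full effect; nearly all actives have a fitted effect of over 55% in size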
Target sequence (P08659 whole entry, looked up): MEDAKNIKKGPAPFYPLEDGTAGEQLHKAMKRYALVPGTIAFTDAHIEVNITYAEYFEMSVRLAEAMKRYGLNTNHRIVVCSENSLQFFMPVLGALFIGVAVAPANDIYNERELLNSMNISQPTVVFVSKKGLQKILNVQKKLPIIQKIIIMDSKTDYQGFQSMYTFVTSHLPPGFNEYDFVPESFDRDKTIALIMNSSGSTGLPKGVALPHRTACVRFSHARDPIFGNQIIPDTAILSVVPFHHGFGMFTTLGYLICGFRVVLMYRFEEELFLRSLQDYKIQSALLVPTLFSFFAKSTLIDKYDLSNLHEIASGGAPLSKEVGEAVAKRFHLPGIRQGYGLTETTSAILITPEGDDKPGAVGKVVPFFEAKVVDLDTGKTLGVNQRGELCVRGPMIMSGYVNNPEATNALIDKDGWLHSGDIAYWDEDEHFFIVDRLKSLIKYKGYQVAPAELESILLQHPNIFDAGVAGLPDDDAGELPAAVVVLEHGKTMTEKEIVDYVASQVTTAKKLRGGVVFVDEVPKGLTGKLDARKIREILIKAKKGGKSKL
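Biochemical qHTS of compounds, final roughly 60 µM downward over six points, against 10 nM purified firefly luciferase using Km concentrations of substrates (10 uM D-luciferin, 10 uM ATP) in Tris acetate pH 7.5 buffer; luminescence output.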
ELG1 genotoxic: inducers of genotoxicity in HEK293T ELG1-luciferase cells; HEK293T ELG1-luciferase reporter, luminescence, 16 h; 330,000 compounds, 1.3% hits; Potency, µM (doses to about 46 µM), for inactives: at the highest dose activity change, positive = activation, most hits filed as activators; also: % of control where 0% means no effect; nearly all actives have a fitted effect of over 60% in size
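Cells (2,000/well) expressing the ELG1-luciferase fusion are dosed by pin tool and kept 16 hr at 37 °C, 5% CO2. Signal comes from ONE-Glo luciferase reagent after 30 min at room temperature.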
SMN2 splice up: SMN2 splice variant enhancement | HEK293 SMN2-luciferase splicing reporter, luminescence, 30-36 h | Potency, µM (titrated, usually from 46.1 µM), for the others: top-dose activity change, positive = activation, hits mostly activators | 210,000 compounds, 2.8% hits | AID 1458; also: % of control where 0% means no effect; nearly all actives have a fitted effect of over 55% in size
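HEK293 cells carry an SMN2 […]–luciferase reporter in which exon 7 inclusion puts luciferase in frame. Cells were plated 10-12 h before compound addition, then incubated 30-36 h at 37C. ONE-Glo luminescence was read; sodium butyrate at 4.5 mM final served as control.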
Rab9 prom act: Rab9 promoter activation. Potency, µM (series often up to 9.22 µM), without a hit: at the top dose activation, negative = inhibition, hits mostly activators. AID 485297. Huh7 Rab9 promoter-luciferase reporter, luminescence, 24 h. 320,000 compounds, 2.8% hits; also: % of control where 0% means no effect; nearly all actives have a fitted effect of over 60% in size
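Cell-based reporter: Huh7 stable for Rab9 promoter-driven luciferase, plated in reduced-serum medium with 10% FBS at 1500 cells/well, compound-treated 24 h at 37 °C, luminescence read after 10 min reagent.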
* hit, by the source's call; ? = inconclusive; . = not tested or not shown; [ ] = another dose, or the depositor's remark. A selection: hits, their analogues and other compounds. The true share with any hit is near 9.2%. Calls follow the shape of the dose curve; as a rule, active = well fitted curve in the direction sought with a large enough effect; inconclusive = small, poorly fitted or top-dose-only effect, or another doubt; inactive = no such curve, though single readings can be large; an effect the other way counts as inactive or inconclusive. Potency is read from the fitted curve at half-maximal effect.

SMILES	NPC1 prom act	ELG1 DNA repair	FLuc modulator	ELG1 genotoxic	SMN2 splice up	Rab9 prom act
Cc1nc(-c2cccc(NC(=O)C3CCCCC3)c2)cs1	0%	?	?	-1%	9%	1%
COc1ccc(NC(=O)Nc2cccc3c2O[C@H](CN(C)C(=O)Nc2c(C)noc2C)[C@@H](C)CN([C@H](C)CO)C3=O)cc1	.	?	.	5%	.	.
CC(C)c1ccc(-c2noc(SCC(=O)N3CCN(c4ccccc4F)CC3)n2)cc1	.	.	2.4µM*	.	.	.
Cc1ccc(C(CNS(=O)(=O)c2ccc([N+](=O)[O-])cc2)N2CCN(C)CC2)cc1 (stereo not drawn)	0%	?	-3%	0%	.	-2%
Cc1cc(S(=O)(=O)N(Cc2ccc(F)cc2)CC2CCCO2)ccc1-n1cnnn1 (stereo not drawn)	-2%	-4%	-15%	-4%	-32%	-3%
O=[N+]([O-])c1ccc(-c2nc(C(Cl)Cl)c3ccccc3n2)cc1	-37%	5.2µM*	3%	8%	.	-55%
COc1ccc(Br)cc1CNC(=O)c1cc(=O)[nH]c2ccc(S(=O)(=O)N3CCCCC3)cc12	.	.	-2%	.	.	.
Cc1cccc2cc(CN(Cc3ccco3)C(c3nnnn3CCc3ccccc3)C(C)C)c(=O)[nH]c12 (stereo not drawn)	-5%	9.2µM*	0%	-10%	-11%	-6%
O=c1[nH]c(SCc2cccc(Cl)c2)nc2c1CCC2	.	.	5%	.	.	.
O=C(CSc1nnc(NC(=O)c2ccccc2F)s1)NC1CCCC1	?	?	11µM*	8%	.	3.2µM*
O=C(OCC(=O)N1CCc2ccccc2C1)c1cccs1	-2%	12%	11µM*	-1%	28%	-4%
COc1ccc(NC(=O)c2cc(-c3ccccc3)nc3c2c(C)nn3-c2ccccc2)c(OC)c1	-10%	-27%	-1%	-2%	-6%	-1%
CCC(C)NC(=O)c1cccc(NC(=O)c2nsc3ccccc23)c1 (stereo not drawn)	.	.	6µM*	.	.	.
COc1cccc2sc(N)nc12	-3%	18%	1%	1%	11%	-7%
COc1ccc(C(=O)n2c(N)nc3ccccc32)cc1OC	2.8µM*	?	19µM*	?	.	2.5µM*
COc1ccc(/C=C2\CCc3ccccc3C2=O)cc1CN1CCOCC1	2%	?	7.6µM*	?	.	-1%
CC(=O)c1ccc(NC(=O)c2cnn3ccccc23)cc1	0.35µM*	?	5.4µM*	1.3µM*	-37%	0.35µM*
C=CCN(C(=O)c1oc2c(Cl)cc(C)cc2c1C)C1CCS(=O)(=O)C1 (stereo not drawn)	3.5µM*	?	11µM*	?	.	3.5µM*
O=S(=O)(O)c1cccc(N=Nc2c(O)ccc3ccccc23)c1	1%	2%	24µM*	-1%	.	0%
Cc1ccc(NC(=O)NC2CCCCC2)cc1Cl	3.2µM*	?	?	3.7µM*	13µM*	?
Cc1ccc(-c2cc(Cc3ccccn3)c(=O)[nH]n2)cc1	2%	11%	-3%	0%	.	-4%
O=C(Cc1ccc([N+](=O)[O-])cc1)NNC(=O)c1ccc2c(c1)OCO2	1%	1%	6%	10%	.	3%
Oc1ccc2ccccc2c1N=Nc1ccccc1F	?	10%	17µM*	1%	.	2%
CC(C)c1ccc2oc(-c3ccc(Cl)c(NC(=O)Cc4ccccc4)c3)nc2c1	.	.	4.3µM*	.	12%	.
COc1ccc(CCNC(=O)c2nc(SCc3ccccc3F)ncc2Cl)cc1OC	.	.	-14%	.	-9%	.
SMILES	NPC1 prom act	ELG1 DNA repair	FLuc modulator	ELG1 genotoxic	SMN2 splice up	Rab9 prom act
CC(=O)N1CCC(=NNC(=O)c2cc3ccccc3cc2O)CC1	5%	1%	?	5%	.	-1%
COc1cc(SC)ccc1C(=O)Nc1c(Cl)cncc1Cl	0%	-11%	-2%	-5%	5%	-28%
c1ccc(CSc2nnc(Cc3ccccc3)o2)cc1	19%	?	24µM*	?	?	?
CN(c1ccccc1)S(=O)(=O)c1ccc(Cl)c(C(=O)NCc2ccccc2CN2CCCC2)c1	-1%	-2%	3%	-2%	.	1%
COc1ccc(-c2cn(Cc3ccc(C(N)=O)cc3)c(-c3ccncc3)n2)cc1	3.2µM*	?	2.4µM*	?	.	2.5µM*
COc1cc2c(cc1OC)-c1cc(=Nc3c(C)cc(C)cc3C)n(C)c(=O)n1CC2	-15%[46.1 µM]	.	.	.	-11%	-23%[46.1 µM]
O=C(Nc1ccc2ccccc2c1)c1cn(-c2ccccc2)nc1-c1cccs1	-3%	-10%	6µM*	1%	-12%	25%
O=S(=O)(CCc1ccccc1)c1nnnn1-c1ccc(F)cc1Br	.	.	.	.	12%	.
CC(NC(=O)/C(C#N)=C/c1cccs1)c1ccccc1 (stereo not drawn)	-2%	2%	-6%	-2%	-1%	-3%
O=C(NCC(O)CO)c1ccc2[nH]c3ccccc3c2c1 (stereo not drawn)	-4%	0%	?	0%	8%	0%
Cc1ccc2c(=O)cc(C(=O)Nc3ccc(S(=O)(=O)Nc4ncccn4)cc3)oc2c1C	.	.	-15%	.	6%	.
Cc1ccnc(N2CCN(C(=O)CSc3nc4ccccc4nc3N3CCC(C)CC3)CC2)c1	-2%	21µM*	-7%	-4%	-20%	3%
Clc1ccc(-c2nc3ccccc3[nH]2)cn1	?	?	19µM*	10%	.	?
Cn1c(N)c(C(=O)N/N=C/c2ccccc2)sc1=S	-1%	7%	0%	4%	.	3%
O=C(OCc1ccccc1F)c1ccc2c(c1)-c1ccccc1C2=O	2.2µM*	?	?	?	?	2.2µM*
Cc1cc(C)nc(SCC(=O)c2ccc(F)cc2)n1	9%	21%	-13%	8%	.	21%
CCCS(=O)(=O)N1CCC(C(=O)NCCOC)CC1	.	.	0%	.	.	.
O=[N+]([O-])c1cccc(-c2nnc(-c3ccccc3F)o2)c1	2.5µM*	?	12µM*	?	.	2µM*
CCCCCCC(CC(=O)NCc1cccnc1)CC(=O)NCc1cccnc1	-5%	-13%	1%	0%	.	0%
COC(=O)c1ccc(COc2ccc(-c3nnn(CC(=O)NC(C)(C)C)n3)cc2)cc1	-2%	19%	1%	?	14µM*	-9%
CCCCN(C)CCNC(=O)c1ccc2c(=O)n(CCc3ccccc3)c(=O)[nH]c2c1	.	.	1%	.	-35%	.
O=C(O)c1cc(Nc2nc(N3CCOCC3)nc(N3CCOCC3)n2)ccc1Cl	-5%	1%	6%	-1%	?	1%
S=c1[nH]nc(-c2cccs2)n1/N=C/c1cn(-c2ccccc2)nc1-c1cccs1	?	?	0.67µM*	?	.	?
CCOc1ccc(NC(=S)N2CCCC2)cc1	-3%	25%	-1%	26%	.	1%
O=C(COc1ccccc1)Nc1ccc(Cl)cc1Cl	?	?	6µM*	?	.	2.2µM*
